RORgamma inh – qHTS for inhibitors of ROR gamma transcriptional activity; Nuclear receptor ROR-gamma (Mus musculus), P51450; Drosophila S2 Gal4-RORgamma UAS-luciferase reporter, 20 h; Potency, µM (doses to about 53.6 µM), most hits filed as inhibitors; 5.4% of 310,000 active; also: nearly all actives have a fitted effect of over 60% in size
Target sequence (P51450 whole entry, looked up, the tested form may be a part): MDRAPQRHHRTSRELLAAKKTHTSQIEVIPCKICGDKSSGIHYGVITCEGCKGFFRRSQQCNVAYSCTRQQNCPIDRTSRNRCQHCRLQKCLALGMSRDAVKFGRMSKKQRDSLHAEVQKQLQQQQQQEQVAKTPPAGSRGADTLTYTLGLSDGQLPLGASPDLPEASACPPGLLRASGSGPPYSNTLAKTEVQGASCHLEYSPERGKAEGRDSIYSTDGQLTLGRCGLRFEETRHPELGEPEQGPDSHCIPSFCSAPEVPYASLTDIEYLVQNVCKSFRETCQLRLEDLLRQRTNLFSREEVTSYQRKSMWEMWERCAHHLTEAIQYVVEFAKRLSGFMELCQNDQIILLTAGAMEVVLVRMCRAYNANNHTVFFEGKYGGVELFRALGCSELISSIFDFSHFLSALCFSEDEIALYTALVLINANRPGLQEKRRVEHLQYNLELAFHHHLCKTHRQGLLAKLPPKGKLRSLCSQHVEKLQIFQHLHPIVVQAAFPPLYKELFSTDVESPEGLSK
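Drosophila S2 cells stably expressing Gal4-DBD/mouse RORγ fusion under metallothionein promoter plus UAS-luciferase; compound 1 h, then 700 uM CuSO4 induction for 20 h at ambient temperature; inhibition read as reduced luminescence.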
TDP1 block – qHTS Assay for Inhibitors of Tyrosyl-DNA Phosphodiesterase (TDP1) | recombinant TDP1, AlphaScreen DNA substrate cleavage | Potency, µM (series often up to 130 µM), hits mostly inhibitors | 0.28% of 350,000 active | AID 485290, 2010; also: nearly all actives have a fitted effect of over 40% in size
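Here, a 5' biotin and 3' phosphotyrosine-FITC DNA oligonucleotide reports Tdp1 activity: intact substrate bridges AlphaScreen beads, while cleavage leaves a 3' phosphate and drops signal. All incubations at room temperature.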
DT40 TDP1 CPT – qHTS for Inhibitors of human tyrosyl-DNA phosphodiesterase 1 (TDP1): qHTS in cells in presence of CPT; AID 686979, 2013; Potency, µM (highest dose often 46.2 µM), actives largely listed as inhibitors; 12% of 420,000 active; chicken DT40 Tdp1-/-;hTDP1 cells + 20 nM CPT, ATP luminescence, 48 h; also: nearly all actives have a fitted effect of over 55% in size
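Chicken DT40 Tdp1-/- cells complemented with human TDP1, 400 cells/well, exposed to compounds plus 20 nM camptothecin for at least 48 h at 37 C; viability read as ATP content by CellTiter-Glo luminescence.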
DT40 TDP1 no CPT – qHTS for Inhibitors of human tyrosyl-DNA phosphodiesterase 1 (TDP1): qHTS in cells in absence of CPT; DT40 Tdp1-/- hTDP1 cells, no CPT, ATP luminescence, 48 h; Potency, µM (series often up to 46.2 µM), actives largely listed as inhibitors; 15% of 420,000 active; also: nearly all actives have a fitted effect of over 55% in size
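A cellular qHTS used chicken DT40 cells lacking endogenous Tdp1 but carrying stably transfected human TDP1. Compounds were applied without camptothecin, and cell growth kinetics were judged by ATP-dependent luminescence after ≥48 hr.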
VP16 counter – VP16 counterscreen qHTS for inhibitors of ROR gamma transcriptional activity; 3.5% of 310,000 active; Potency, µM (highest dose often 53.6 µM), hits mostly inhibitors; Drosophila S2 Gal4-VP16 UAS-luciferase, luminescence, 20 h; AID 2546, 2010;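 also: Gal4-VP16 expression switched on by copper sulfate through the metallothionein promoter; nearly all actives have a fitted effect of over 50% in size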
Hits are given with their value; [ ] = another dose, or the depositor's remark. In the library only some 19% were active in any assay of this set; here they are far more common. Calls follow the shape of the dose curve; as a rule, active = well fitted curve in the direction sought with a large enough effect; inconclusive = small, poorly fitted or top-dose-only effect, or another doubt; inactive = no such curve, though single readings can be large; an effect the other way counts as inactive or inconclusive.

Screening CCc1ccc(C(=O)OCC(=O)c2c(N)n(CC(C)C)c(=O)n(C)c2=O)cc1 returned RORgamma inh inactive, TDP1 block inactive, DT40 TDP1 CPT inconclusive, DT40 TDP1 no CPT inconclusive and VP16 counter inactive.
CCOC(=O)Nc1ccc2c(c1)N(C(=O)OC)c1ccccc1CC2 was read as RORgamma inh inactive, TDP1 block inactive, DT40 TDP1 CPT inconclusive, DT40 TDP1 no CPT inconclusive and VP16 counter inactive.
`Cc1cc([N+](=O)[O-])nn1CC(=O)NCCCN1CCOCC1` gave RORgamma inh inactive, TDP1 block inactive, DT40 TDP1 CPT inactive, DT40 TDP1 no CPT inactive and VP16 counter inactive.
For COc1cccc(C(=O)Nc2ccc3c(C)cc(=O)oc3c2)c1 the results were RORgamma inh inconclusive, TDP1 block inactive, DT40 TDP1 CPT inconclusive, DT40 TDP1 no CPT inactive and VP16 counter inactive.
COc1cccc(/C=C2\SC(=S)N(N3CCOCC3)C2=O)c1OC was read as RORgamma inh inactive, TDP1 block inactive, DT40 TDP1 CPT inactive, DT40 TDP1 no CPT inactive and VP16 counter inactive.
Screening O=c1oc2ccccc2cc1-c1ccc(O)cc1 returned RORgamma inh inactive, TDP1 block inactive, DT40 TDP1 CPT inactive, DT40 TDP1 no CPT inactive and VP16 counter inactive.
For CCOC(=O)C(C)Sc1ncc(-c2ccc(Cl)cc2)cn1 (configuration not stated) the results were RORgamma inh inactive, DT40 TDP1 CPT 4.61µM, DT40 TDP1 no CPT inactive and VP16 counter inactive.
For CC(=O)c1cccc(NC(=O)C2Cc3c(-c4ccc(Cl)cc4)ccnc3O2)c1 (configuration not stated) the results were DT40 TDP1 CPT inconclusive and DT40 TDP1 no CPT 10µM.
`COC(=O)c1cnc2c(c1C(=O)OC)c(=O)n(C)c(=O)n2C` gave RORgamma inh inactive, TDP1 block inactive, DT40 TDP1 CPT inactive, DT40 TDP1 no CPT inactive and VP16 counter inactive.
N#CC[n+]1cccc(Br)c1 was read as DT40 TDP1 CPT inactive and DT40 TDP1 no CPT inactive.
`O=C(CSc1nnc2n(C3CCCC3)c(=O)c3ccccc3n12)N1CCCCCC1` gave RORgamma inh inactive, TDP1 block inactive, DT40 TDP1 CPT 20.6µM, DT40 TDP1 no CPT 23.1µM and VP16 counter inactive.
Screening Cc1cccc(Cc2nnc(CCC(=O)NCc3cnc4ccccn34)o2)c1 returned RORgamma inh inactive, DT40 TDP1 CPT inactive, DT40 TDP1 no CPT inactive and VP16 counter inactive.
Screening Cc1cc(C)nc(NC(N)=NCCc2c[nH]c3ccccc23)n1 returned RORgamma inh inactive, TDP1 block inactive, DT40 TDP1 CPT 21µM, DT40 TDP1 no CPT 9.2µM and VP16 counter inconclusive.
`COc1ccccc1CNC(=O)CCc1ccccc1` gave RORgamma inh inconclusive, DT40 TDP1 CPT inconclusive, DT40 TDP1 no CPT 18µM and VP16 counter inactive.
`CCC(=O)N1CCN(c2ccc(NC(=O)c3cc4ccccc4o3)cc2Cl)CC1` gave RORgamma inh inactive, TDP1 block inactive, DT40 TDP1 CPT 9.2µM, DT40 TDP1 no CPT 13µM and VP16 counter inactive[0.365 µM].
CC(C)NC(=O)NC(=O)CSc1ccc(S(=O)(=O)N2CCCC2)cn1 was read as TDP1 block inactive, DT40 TDP1 CPT inactive and DT40 TDP1 no CPT inactive.
O=C(NCC1CCCN1S(=O)(=O)c1cccs1)C(=O)Nc1ccccc1Cl (configuration not stated) was read as TDP1 block inactive, DT40 TDP1 CPT inconclusive and DT40 TDP1 no CPT inconclusive.
Screening C=CCN1C(=O)N/C(=C/c2ccc(C)o2)C1=O returned RORgamma inh 5.6µM, TDP1 block inactive, DT40 TDP1 CPT inconclusive, DT40 TDP1 no CPT inactive and VP16 counter 5µM.
CC(=O)/C=C/n1c(=S)oc2ccccc21 was read as RORgamma inh 2.8µM, TDP1 block inactive, DT40 TDP1 CPT 0.82µM, DT40 TDP1 no CPT 0.65µM and VP16 counter 3.2µM.
For N#Cc1cc(-c2ccccc2)cnc1Sc1ccccc1 the results were RORgamma inh inactive, TDP1 block inactive, DT40 TDP1 CPT inactive, DT40 TDP1 no CPT inactive and VP16 counter inactive.
Screening CCCCCCCCCCCCCCCC(=O)OC[C@@H](NC(=O)C(Cl)Cl)[C@H](O)c1ccc([N+](=O)[O-])cc1 returned DT40 TDP1 CPT inactive and DT40 TDP1 no CPT inactive.
Screening O=c1oc2ccc(Cl)cc2nc1/C=C(\O)c1ccco1 returned RORgamma inh inactive, TDP1 block inactive, DT40 TDP1 CPT inconclusive, DT40 TDP1 no CPT 18µM and VP16 counter inactive.
For CCOc1ccc(C(O)(c2ccccc2OC)C(CN2CCCC2)c2ccccc2)cc1 (configuration not stated) the results were RORgamma inh inactive, TDP1 block inactive, DT40 TDP1 CPT 12µM, DT40 TDP1 no CPT 8.2µM and VP16 counter inactive.
`CCOc1ccc(C2NC(=O)c3n[nH]c(C)c32)cc1` (configuration not stated) gave RORgamma inh inactive, TDP1 block inactive, DT40 TDP1 CPT inactive, DT40 TDP1 no CPT inactive and VP16 counter inactive.
`Nc1nccnc1C(=O)OCC(=O)NNC(=O)c1ccccc1` gave RORgamma inh inactive, TDP1 block inactive, DT40 TDP1 CPT inactive, DT40 TDP1 no CPT inactive and VP16 counter inactive.
Screening O=C(NCc1ccncc1)c1cc2ccccc2nc1Cl returned RORgamma inh inactive, TDP1 block inactive, DT40 TDP1 CPT inactive, DT40 TDP1 no CPT inactive and VP16 counter inactive.
For CC(C)(C)[C@H]1CCC(=O)N([C@H](CC#N)Cc2ccccc2)CC1 the results were RORgamma inh inactive, DT40 TDP1 CPT inconclusive, DT40 TDP1 no CPT 18µM and VP16 counter inactive.
For CCCc1c(-c2ccc(Cl)cc2)ncn1Cc1cccc(-c2ccccc2)c1 the results were DT40 TDP1 CPT 5.17µM and DT40 TDP1 no CPT 3.26µM.
COC(=O)[C@H]1C[C@@H]1[C@H](NC(=O)c1cccnc1)c1ccccc1 was read as RORgamma inh inactive, TDP1 block inactive, DT40 TDP1 CPT inactive, DT40 TDP1 no CPT inactive and VP16 counter inactive.
Screening O=C(Nc1ccccc1)c1ccc(-c2ccccc2C(F)(F)F)o1 returned RORgamma inh inconclusive, TDP1 block inactive, DT40 TDP1 CPT inconclusive, DT40 TDP1 no CPT 21µM and VP16 counter inactive.
